Assay results from the supplement of paper PMC12067926.

What was measured:
Assay in all cases: relative growth (AUC of 72 h growth curve relative to DMSO control, dAUC) (ratio); higher = more growth (less inhibition), active = hit call of the paper
Conditions in all cases: 20 µM;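 active = growth AUC significantly below the DMSO wells by Dunnett test; inactive = the rest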
[1] = system: Aeromonas 1 (Aeromonas sp. AE235)
How it was run: (§1)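 Whole sediment communities and bacterial isolates from Icelandic stream sediments and Silwood Park soil were brought to carrying capacity in Luria–Bertani medium. They were then diluted 1:100 into 96-well plates with each chemical at 20 µM in 1% DMSO, and A600 was recorded every hour for 72 h. The area under each growth curve, integrated by spline, was averaged across three biological replicates. This figure, divided by the mean of the DMSO controls, gives relative growth (dAUC).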

[2] = system: Aeromonas 2 (Aeromonas sobria)
How it was run: as §1

[3] = system: Aeromonas 3 (Aeromonas popoffii)
How it was run: as §1

[4] = system: Argrobacterium 1 (Agrobacterium sp.)
How it was run: as §1

[5] = system: Arthrobacter 1 (Arthrobacter humicola)
How it was run: as §1

[6] = system: Arthrobacter 2 (Arthrobacter humicola)
How it was run: as §1

[7] = system: Arthrobacter 3 (Arthrobacter sp.)
How it was run: as §1

Community 10 = system: Community 10
How it was run: as §1

Community 4 = system: Community 4
How it was run: as §1

Community 6 = system: Community 6
How it was run: as §1

Community 7 = system: Community 7
How it was run: as §1

Community 8 = system: Community 8
How it was run: as §1

Community 9 = system: Community 9
How it was run: as §1

[8] = system: Flavobacterium 1 (Flavobacterium glaciei)
How it was run: as §1

[9] = system: Flavobacterium 2 (Flavobacterium succinicans)
How it was run: as §1

[10] = system: Hymenobacter 1 (Hymenobacter glaciei)
How it was run: as §1

[11] = system: Microbacterium 1 (Microbacterium arborescens)
How it was run: as §1

[12] = system: Neobacillus 1 (Neobacillus soli)
How it was run: as §1

[13] = system: Oryzobacter 1 (Oryzobacter terrae)
How it was run: as §1

[14] = system: Paenibacillus 1 (Paenibacillus castaneae)
How it was run: as §1

Measured: relative growth

CCCCN(CCCC)SN(C)C(=O)Oc1cccc2c1OC(C)(C)C2
inactive: [1] 1.06 | [2] 1.03 | [3] 1.05 | [4] 1.07 | [5] 1.23 | [6] 0.838 | [7] 0.966 | Community 10 0.824 | Community 4 0.917 | Community 6 0.92 | Community 7 1.13 | Community 8 1.01 | Community 9 0.884 | [8] 0.925 | [9] 0.985 | [10] 1.13 | [11] 1.01 | [12] 0.952 | [13] 1.2 | [14] 1.12

CN/C(=N\[N+](=O)[O-])NCc1cnc(Cl)s1
inactive: [1] 1 | [2] 0.976 | [3] 0.985 | [4] 0.98 | [5] 0.983 | [6] 0.841 | [7] 0.873 | Community 10 0.931 | Community 4 0.981 | Community 6 0.914 | Community 7 1.06 | Community 8 1 | Community 9 0.871 | [8] 0.869 | [9] 0.939 | [10] 0.958 | [11] 0.983 | [12] 0.85 | [13] 1.05 | [14] 0.961

OC(Cc1ccccc1Cl)(Cn1nc[nH]c1=S)C1(Cl)CC1 (stereo not drawn)
inactive: [1] 0.97 | [2] 0.986 | [3] 1.03 | [4] 1.01 | [5] 0.952 | [6] 1.04 | [7] 1.07 | Community 10 0.945 | Community 4 1.01 | Community 6 0.982 | Community 7 0.968 | Community 8 1.03 | Community 9 1.02 | [8] 1.09 | [9] 1 | [10] 1.01 | [11] 0.958 | [12] 1.05 | [13] 0.894 | [14] 1.01

O=C(O)CNCP(=O)(O)O
inactive: [1] 0.998 | [2] 1 | [3] 1.03 | [4] 1.01 | [5] 0.952 | [6] 1.04 | [7] 1.04 | Community 4 1.03 | Community 6 1.07 | Community 7 1.06 | Community 8 1.04 | Community 9 1.04 | [8] 0.964 | [9] 1.02 | [10] 1.11 | [11] 1.05 | [12] 1.04 | [13] 1.02 | [14] 0.969

CCOP(=S)(OCC)Oc1cc(C)nc(C(C)C)n1
inactive: [1] 0.987 | [2] 0.964 | [3] 0.98 | [4] 1.16 | [5] 0.981 | [6] 0.834 | [7] 0.888 | Community 10 0.743 | Community 4 0.904 | Community 6 0.958 | Community 7 1.1 | Community 8 0.976 | Community 9 0.912 | [8] 0.913 | [9] 0.909 | [10] 0.975 | [11] 0.969 | [12] 0.943 | [13] 1.09 | [14] 0.922

N#Cc1cc(Br)c(O)c(Br)c1
active: [13] 0.742
inactive: [1] 0.985 | [2] 0.899 | [3] 1.01 | [4] 1.03 | [5] 0.984 | [6] 0.827 | [7] 1.02 | Community 4 1.08 | Community 6 1.05 | Community 7 1.07 | Community 8 1.05 | Community 9 1.08 | [8] 1.02 | [9] 0.951 | [10] 0.861 | [11] 1.05 | [12] 0.842 | [14] 1.16

CN/C(=N/CC1CCOC1)N[N+](=O)[O-] (stereo not drawn)
inactive: [1] 1 | [2] 1.02 | [3] 1.05 | [4] 1.02 | [5] 1.01 | [6] 1.03 | [7] 0.998 | Community 10 0.953 | Community 4 1.09 | Community 6 1 | Community 7 1.01 | Community 8 1.03 | Community 9 1.04 | [8] 1.04 | [9] 1.02 | [10] 1.06 | [11] 1.02 | [12] 0.994 | [13] 0.957 | [14] 1.01

Nc1c(Cl)c(F)nc(OCC(=O)O)c1Cl
inactive: [1] 0.974 | [2] 1 | [3] 0.991 | [4] 1.03 | [5] 1.1 | [6] 1.02 | [7] 0.991 | Community 10 0.976 | Community 4 1.07 | Community 6 1.01 | Community 7 1.01 | Community 8 1.04 | Community 9 1.03 | [8] 1.07 | [9] 0.993 | [10] 1.03 | [11] 1.02 | [12] 1.04 | [13] 1.01 | [14] 1.03

O=C(Nc1ccc(F)cc1F)c1cccnc1Oc1cccc(C(F)(F)F)c1
inactive: [1] 1.03 | [2] 0.98 | [3] 1.01 | [4] 1.02 | [5] 1.06 | [6] 1 | [7] 1.07 | Community 10 0.942 | Community 4 1.08 | Community 6 0.987 | Community 7 1.04 | Community 8 0.97 | Community 9 1.11 | [8] 1.09 | [9] 1.03 | [10] 1.05 | [11] 0.997 | [12] 1.06 | [13] 1.03 | [14] 0.937

Cc1cc(C(F)(C(F)(F)F)C(F)(F)F)ccc1NC(=O)c1cccc(I)c1C(=O)NC(C)(C)CS(C)(=O)=O
inactive: [1] 0.939 | [2] 0.974 | [5] 0.792 | [6] 1.02 | [7] 0.822 | Community 10 1.21 | Community 4 0.805 | Community 6 0.894 | Community 7 1.15 | Community 8 1.07 | Community 9 0.75 | [8] 0.818 | [9] 1.2 | [10] 0.857 | [11] 0.925 | [12] 1.09 | [13] 0.97 | [14] 1.02
active: [4] 0.695
1.41: [3]

CCCCC(C#N)(Cn1cncn1)c1ccc(Cl)cc1 (stereo not drawn)
inactive: [1] 0.946 | [2] 0.901 | [3] 0.979 | [4] 1.07 | [5] 0.975 | [6] 0.849 | [7] 0.841 | Community 10 0.956 | Community 4 0.921 | Community 6 0.931 | Community 7 0.991 | Community 8 0.904 | Community 9 0.937 | [8] 0.856 | [9] 0.885 | [10] 0.912 | [11] 0.925 | [12] 0.942 | [13] 1.12 | [14] 0.97

CCOC(=O)CC(SP(=S)(OC)OC)C(=O)OCC (stereo not drawn)
inactive: [1] 1.06 | [2] 0.992 | [3] 1.02 | [4] 1.01 | [5] 1.22 | [6] 1.05 | [7] 0.98 | Community 10 0.992 | Community 4 1.15 | Community 6 1.09 | Community 7 1.04 | Community 8 0.99 | Community 9 1.14 | [8] 1.02 | [9] 1.02 | [10] 1.02 | [11] 1 | [12] 1.06 | [13] 1.1 | [14] 1.02

CCOc1cc(Oc2ccc(C(F)(F)F)cc2Cl)ccc1[N+](=O)[O-]
active: [14] 0.735
inactive: [1] 0.962 | [2] 0.975 | [3] 0.966 | [4] 1.01 | [5] 1.02 | [6] 0.848 | [7] 1.01 | Community 10 0.824 | Community 4 0.905 | Community 6 0.907 | Community 7 0.968 | Community 8 1.04 | Community 9 0.975 | [8] 1.05 | [9] 0.971 | [10] 1.03 | [11] 1.07 | [12] 1.01 | [13] 1.03

CCc1cc(C)cc(CC)c1-c1c(OC(=O)C(C)(C)C)n2n(c1=O)CCOCC2
inactive: [1] 0.987 | [2] 0.978 | [3] 1.02 | [4] 0.957 | [5] 1.01 | [6] 0.873 | [7] 0.917 | Community 10 0.925 | Community 4 0.852 | Community 6 0.906 | Community 7 1.05 | Community 8 0.968 | Community 9 0.884 | [8] 1.02 | [9] 0.943 | [10] 0.947 | [11] 1.03 | [12] 0.861 | [13] 1.01 | [14] 0.956

CCCC(Cn1cncn1)c1ccc(Cl)cc1Cl (stereo not drawn)
inactive: [1] 0.932 | [2] 0.996 | [3] 1.01 | [4] 1.15 | [5] 1 | [6] 1.02 | [7] 0.987 | Community 10 0.973 | Community 4 1.11 | Community 6 1.06 | Community 7 0.902 | Community 8 1.09 | Community 9 1.12 | [8] 1.07 | [9] 0.966 | [10] 0.877 | [11] 0.99 | [12] 1.09 | [13] 1.05 | [14] 1.06

CCc1cccc(C)c1N(C(=O)CCl)[C@@H](C)COC
inactive: [1] 1.01 | [2] 0.962 | [3] 0.992 | [4] 1 | [5] 1.08 | [6] 0.89 | [7] 1.02 | Community 10 0.929 | Community 4 1.01 | Community 6 0.968 | Community 7 1.12 | Community 8 1.05 | Community 9 0.948 | [8] 0.984 | [9] 0.967 | [10] 1.04 | [11] 1.04 | [12] 0.981 | [13] 1.06 | [14] 0.974
